Bioassay records as filed in PubChem BioAssay.
An excerpt weighted towards active compounds, which were near 2.4% of everything screened.
POLK inh – inhibitors of human DNA polymerase kappa. Q9UBT6. purified Pol kappa, fluorescent DNA synthesis assay, 10 min. Potency, µM (highest dose often 107 µM), hits mostly inhibitors. hit rate 0.53% among 400,000. AID 588579
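10 nM Pol kappa was preincubated with compounds for 15 min at room temperature. Reaction started with 50 nM (final) substrate. Fluorescence read kinetically at 0 and 10 min.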
WRN helicase inh – WRN helicase (human) inhibition; Q14191; WRN helicase unwinding, fluorescent forked duplex, kinetic; Potency, µM (titrated, usually from 114 µM), hits mostly inhibitors; hit rate 0.46% among 360,000; AID 651768; also: nearly all actives have a fitted effect of over 55% in size
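Enzyme (20 nM final) and test compound sit together 15 min at room temperature before substrate addition. Substrate is a single-forked duplex oligonucleotide (100 nM) labelled with fluorophore and quencher, with 2 mM ATP; helicase unwinding raises red fluorescence, read kinetically.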
FEN1 inh-1 – inhibitors of human flap endonuclease 1. Recombinant FEN1 flap cleavage, fluorescence, 15 min. Potency, µM (doses to about 114 µM), hits mostly inhibitors. hit rate 0.35% among 390,000. AID 588795; also: nearly all actives have a fitted effect of over 65% in size
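With each library titrated from low to high concentration, compounds met 10 nM FEN1 for 15 min at room temperature before 50 nM substrate was added; readings at 0 and 15 min fed four-parameter Hill curve fits.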
POLH inh – inhibitors of human DNA polymerase eta | Q9Y253 | recombinant Pol eta, fluorescent DNA replication assay | Potency, µM (titrated, usually from 114 µM), most hits filed as inhibitors | hit rate 1.2% among 390,000
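Pol eta at 10 nM preincubated with compounds 15 min at room temperature; reaction started with fluorescent substrate (50 nM final) and read kinetically at 0 and 10 min.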
Pol iota inh – blocks human DNA polymerase iota activity | hit rate 1% among 390,000 | AID 588590 | Q9UNA4 | Pol iota fluorescent replication assay, 10 min | Potency, µM (top dose mostly 115 µM), usual class: inhibitors
Target sequence (Q9UNA4 whole entry, looked up): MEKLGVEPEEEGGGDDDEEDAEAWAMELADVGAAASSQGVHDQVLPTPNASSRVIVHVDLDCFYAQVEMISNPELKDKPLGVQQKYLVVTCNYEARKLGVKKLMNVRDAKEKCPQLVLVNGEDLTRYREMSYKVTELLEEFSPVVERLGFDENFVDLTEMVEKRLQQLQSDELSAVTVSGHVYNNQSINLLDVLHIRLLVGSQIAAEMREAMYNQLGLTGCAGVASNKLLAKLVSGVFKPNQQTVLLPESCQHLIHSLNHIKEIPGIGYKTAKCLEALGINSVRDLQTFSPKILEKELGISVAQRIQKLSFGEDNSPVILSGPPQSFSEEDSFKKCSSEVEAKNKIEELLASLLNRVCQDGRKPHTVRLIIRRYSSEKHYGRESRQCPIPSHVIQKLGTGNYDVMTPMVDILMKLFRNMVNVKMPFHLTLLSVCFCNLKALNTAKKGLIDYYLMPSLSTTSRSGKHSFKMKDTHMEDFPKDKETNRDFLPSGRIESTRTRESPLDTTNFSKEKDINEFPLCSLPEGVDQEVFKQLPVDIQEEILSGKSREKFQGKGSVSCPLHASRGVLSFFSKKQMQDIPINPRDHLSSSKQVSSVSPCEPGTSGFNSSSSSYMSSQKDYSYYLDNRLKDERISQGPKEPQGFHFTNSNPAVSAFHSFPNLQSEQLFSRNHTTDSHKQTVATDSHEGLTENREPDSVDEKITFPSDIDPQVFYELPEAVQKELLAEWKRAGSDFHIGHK
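Pol iota at 10 nM preincubated 15 min with compounds at room temperature; reaction started with fluorescent substrate, 50 nM final. Fluorescence read kinetically at 0 and 10 min; buffer-only wells as negative control.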
POLB inh – DNA polymerase beta (human) inhibition | P06746 | Pol beta primer extension/strand displacement, fluorescence kinetic | Potency, µM (doses to about 114 µM), usual class: inhibitors | hit rate 1.3% among 340,000 | AID 485314
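Curves were derived by four-parameter Hill fits of normalized qHTS data. The kinetic fluorescent primer-extension read was taken at 0 and 10 min after 50 nM substrate, following a 15 min room-temperature preincubation of 10 nM enzyme with compounds.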
FEN1 inh-2 – FEN1 inhibition, cherry-pick retest; shares compounds with FEN1 inh-1; FEN1 flap cleavage, TAMRA/BHQ2 fluorogenic DNA substrate; Potency, µM, hits mostly inhibitors; hit rate 79% among 880; also: nearly all actives have a fitted effect of over 60% in size
Each line names hits and unclear results; the compound was inactive in the other large screens (follow-up assays come after a bar, where shown). Calls follow the shape of the dose curve; as a rule, active = well fitted curve in the direction sought with a large enough effect; inconclusive = small, poorly fitted or top-dose-only effect, or another doubt; inactive = no such curve, though single readings can be large; an effect the other way counts as inactive or inconclusive.

CCN(CC)CCOC(=O)c1ccc(NC(=O)CCCN2C(=O)/C(=C\c3cccs3)SC2=S)cc1	FEN1 inh-1 inconclusive, Pol iota inh inconclusive | FEN1 inh-2 inconclusive
COc1ccc(CNc2ncnc3c2[nH]c2cc(OC)c(OC)cc23)cc1	FEN1 inh-1 35µM, POLH inh inconclusive, Pol iota inh inconclusive, POLB inh 6.3µM | FEN1 inh-2 30
COC(=O)c1cc2c(-c3ccccc3)c(C)c3ccccn3c-2c1C(=O)OC	POLK inh inconclusive, WRN helicase inh inconclusive, FEN1 inh-1 inconclusive, POLH inh inconclusive | FEN1 inh-2 85
CN(C)CCNc1ncnc2ccc(-c3ccc4c(c3)OCO4)cc12	none (no result: POLK inh, WRN helicase inh, FEN1 inh-1, POLH inh, Pol iota inh, POLB inh) | FEN1 inh-2 30
NCCCNc1ncnc2ccc(-c3ccc4c(c3)OCO4)cc12	none (no result: POLK inh, WRN helicase inh, FEN1 inh-1, POLH inh, Pol iota inh, POLB inh) | FEN1 inh-2 38
Cc1ccc(-c2nc(C(=O)NCCCN(C)C)cc3c2[nH]c2ccccc23)cc1	FEN1 inh-1 inconclusive, Pol iota inh inconclusive, POLB inh inconclusive | FEN1 inh-2 38
CC(=O)C1CCC2C3CC=C4CC(SC(=N)N)CCC4(C)C3CCC12C (centres undefined)	FEN1 inh-1 inconclusive (no result: POLB inh) | FEN1 inh-2 inconclusive
CCN(CC)S(=O)(=O)c1ccc2c(c1)N(CC(=O)Nc1ccc(F)cc1)C(=O)CO2	none (no result: WRN helicase inh, POLH inh)
Cc1ccc(NCN2C(=O)C3C4C=CC(C4)C3C2=O)cc1 (centres undefined)	none
NC(=O)N=Nc1c2[nH]c3ccccc3nc-2c2ccccc12	FEN1 inh-1 10µM, POLH inh inconclusive, Pol iota inh inconclusive | FEN1 inh-2 3.4
Cc1ccc(Nc2c([N+](=O)[O-])ccc3nonc23)c(C)c1	none
CCN(CC)CCCNc1nc2ccccc2c2nc(-c3ccncc3)nn12	POLK inh inconclusive, FEN1 inh-1 45µM, Pol iota inh inconclusive, POLB inh 35µM | FEN1 inh-2 21
COc1ccc2c(c1)c(/C=C/c1cc[n+](C)cc1)cn2C	FEN1 inh-1 inconclusive, Pol iota inh inconclusive, POLB inh 89µM | FEN1 inh-2 43
N[C@@H](CSS(=O)(=O)O)C(=O)O	none (no result: WRN helicase inh, FEN1 inh-1, POLH inh, Pol iota inh, POLB inh)
CN(Cc1cccs1)c1ncnc2ccc(-c3ccc4cnn(C)c4c3)cc12	none (no result: POLK inh, WRN helicase inh, FEN1 inh-1, POLH inh, Pol iota inh, POLB inh) | FEN1 inh-2 34
COc1ccc(Cn2c(-c3ccco3)nc3c(c(=O)c4ccccc4n3C)c2=O)cc1	FEN1 inh-1 22µM, POLB inh inconclusive | FEN1 inh-2 30
CC(=O)Nc1sc2c(c1-c1nc3ccccc3o1)CCN(C(C)C)C2	none (no result: POLK inh, WRN helicase inh, FEN1 inh-1, POLH inh, Pol iota inh, POLB inh) | FEN1 inh-2 30
Cn1cc(S(=O)(=O)c2ccccc2)c(=O)c2cc(F)c(N3CCN(c4ccc(F)cc4)CC3)cc21	none (no result: WRN helicase inh)
Cn1c(C(=O)NN)cc2cc(Oc3ccccc3)ccc21	none
CC1(C)CC(=O)C2=C(C1)N(c1ccc(F)cc1)C(N)=C(C#N)C2c1cccs1 (centres undefined)	none
COc1ccc(/C=N/NC(=O)c2ccccc2OC)cc1COc1ccc(C)cc1	none
COc1ccccc1N1CCN(c2ncc3c(n2)CCN(Cc2ccccc2C)C3)CC1	none (no result: WRN helicase inh)
Cn1c(=O)oc2cc(S(=O)(=O)NC(Cc3ccccc3)C(=O)Nc3ccc(F)cc3)ccc21 (centres undefined)	none (no result: WRN helicase inh)
Cc1ccc(NC(=O)CN2CCN(S(=O)(=O)c3ccc(C(C)C)cc3)CC2)cc1F	none (no result: WRN helicase inh)
CN1CCCC1CCNc1ncnc2ccc(-c3ccc4c(c3)OCO4)cc12 (centres undefined)	none (no result: POLK inh, WRN helicase inh, FEN1 inh-1, POLH inh, Pol iota inh, POLB inh) | FEN1 inh-2 48
COc1cccc(Cn2c(=O)c(-c3cccc(C#N)c3)nc3cnc(Nc4ccccc4)nc32)c1	none (no result: WRN helicase inh, FEN1 inh-1, POLH inh, Pol iota inh, POLB inh)
Cc1ccccc1CN1CCc2nc(N3CCN(c4ncccn4)CC3)ncc2C1	FEN1 inh-1 inconclusive (no result: WRN helicase inh) | FEN1 inh-2 67
Cc1nc2nc(NC(=O)c3ccc(Cl)cc3)[nH]n2c(=O)c1Cc1ccccc1	Pol iota inh inconclusive (no result: WRN helicase inh)
